According to PubChem BioAssay AID624330 (Southern Research Specialized Biocontainment Screening …, 2012):
Hit rate of the full screen: of about 340,000 compounds, about 2,100 (0.62%) were called active.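 Rule for the calls: active = first-screen hits whose inhibition reached a set limit at any dose in the follow-up dose series; inconclusive = inhibition above the set first-screen limit but never retested; inactive = the rest.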 A selection follows. Results with a measured potency or affinity are listed apart.

target: Rac GTPase-activating protein 1 (Homo sapiens) (UniProt Q9H0H5); test: MgcRacGAP GTPase-activating activity inhibitors, confirmation, biochemical, ADP Hunter fluorescence, primary and confirmatory (AID 624330); settings: MgcRacGAP-stimulated Rac1 GTP hydrolysis, at 30 µM, active compounds read high, GST-tagged Rac1 F28L mutant substrate;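 note: fluorescence reports GDP produced by GAP-driven GTP hydrolysis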
Sequence (Q9H0H5 whole entry, looked up): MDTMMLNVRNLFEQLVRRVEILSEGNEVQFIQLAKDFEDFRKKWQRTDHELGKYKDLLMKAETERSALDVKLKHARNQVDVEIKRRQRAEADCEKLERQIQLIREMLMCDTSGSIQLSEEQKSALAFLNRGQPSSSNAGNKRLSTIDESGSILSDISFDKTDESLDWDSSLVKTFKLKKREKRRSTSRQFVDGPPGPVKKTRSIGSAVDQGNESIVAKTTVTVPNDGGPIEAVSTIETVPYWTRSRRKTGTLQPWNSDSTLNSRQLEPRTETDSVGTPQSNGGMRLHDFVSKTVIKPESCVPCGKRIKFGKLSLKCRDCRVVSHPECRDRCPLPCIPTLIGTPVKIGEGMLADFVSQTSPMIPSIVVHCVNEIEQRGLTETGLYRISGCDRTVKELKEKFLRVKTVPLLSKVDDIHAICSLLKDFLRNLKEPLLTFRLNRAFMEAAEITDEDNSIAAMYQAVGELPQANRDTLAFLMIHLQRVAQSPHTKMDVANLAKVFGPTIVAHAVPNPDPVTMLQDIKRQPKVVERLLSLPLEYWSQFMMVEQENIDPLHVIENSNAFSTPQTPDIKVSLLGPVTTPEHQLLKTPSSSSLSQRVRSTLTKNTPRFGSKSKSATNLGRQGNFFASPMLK

inhibition, inactive:
COc1cccc(C(=O)NCC(c2ccco2)N2CCc3ccccc3C2)c1 (stereo not drawn) 7.73%
N#CC1=C(S)N(c2ccc(F)cc2)C(c2cccs2)NC1=O (stereo not drawn) 38.9%
N#CC1=C(S)N(c2ccccc2)C(c2cccs2)NC1=O (stereo not drawn) 53%
Cc1cccc(N2C(S)=C(C#N)C(=O)NC2c2ccco2)c1 (stereo not drawn) 48.2%
Cc1ccccc1N1C(S)=C(C#N)C(=O)NC1c1cccs1 (stereo not drawn) 39%
COC(=O)c1nnc(-c2ccccc2)nc1OC 4.64%
CCN(CC(=O)Nc1ccccc1C(F)(F)F)C(=O)c1cc(-c2cccs2)nn1-c1ccccc1 1.06%
CCC(=O)OCc1cc(=O)oc2ccc3ccccc3c12 9.78%
O=C(c1cncc(Br)c1)N1CCN(S(=O)(=O)c2ccc3ccccc3c2)CC1 2.91%
Nc1nccnc1C(=O)OCC(=O)NC1CCCc2ccccc21 (stereo not drawn) 2.06%
CCN1CCN(c2sc(S(=O)(=O)CC)nc2S(=O)(=O)c2ccc(Cl)cc2)CC1 13.7%
Cc1ccc(C2=N/C(=C\c3cccs3)C(=O)N2Nc2ccccc2)cc1 4.5%
COc1ccc(OCC(O)Cn2ccnc2C)cc1 (stereo not drawn) -5.32%
Cc1nccn1CCOc1ccc(Cl)cc1 19.6%
C/C(=N\Nc1nc2ccccc2[nH]1)c1ccc2c(c1)OCO2 29.4%
C/C(=N\Nc1nc2ccccc2[nH]1)c1ccccn1 16.1%
C/C(=N\Nc1nc2ccccc2[nH]1)c1ccc([N+](=O)[O-])cc1 9.3%
C/C(=N\Nc1nc2ccccc2[nH]1)c1ccc2c(c1)OCCO2 14.6%
C/C(=N\Nc1nc2ccccc2s1)c1cccs1 15.9%
O=C(Nc1nc2ccccc2[nH]1)c1cccs1 5.07%
COc1ccc(CN2C(=O)c3cccnc3C2=O)cc1S(=O)(=O)N1CCCCC1 5.59%
CCN1CCN(c2ccc(NC(=O)c3ccccc3F)cc2Cl)CC1 10.3%
O=C(CSc1nc(=O)n2ccccc2n1)N1CCC(Cc2ccccc2)CC1 2.37%
CC(C)Nc1nc(NC2CCCC2)nc(N2CCOCC2)n1 -6.17%
Cc1cccc(NS(=O)(=O)c2cccc(C(=O)N3CCCCCCC3)c2)c1 7.59%
CCOC(=O)C1=C(C)NC(C)=C(C(=O)OCC)C1C(=O)O -2.63%
Oc1ccc(/C=C/c2ccnc3ccccc23)cc1 20.5%
O=c1[nH]c2ccccc2nc1/C=C/c1ccc(F)cc1 2.77%
CN(C)c1ccc(/C=C/c2ccc3ccccc3n2)cc1 10.9%
C(=C\c1ccc2ccccc2n1)/c1ccccc1 -0.19%
O=C(Nc1cccc(S(=O)(=O)NC2=NCCCCC2)c1)c1cc(-c2ccc(Cl)cc2)nc2ccccc12 9.39%
Cc1ccc(-c2nnc(SCC(=O)Nc3nc4c(s3)CCCC4)n2C)cc1 10.7%
COc1ccc(O)c(/C=N/NC(=O)CCC(=O)Nc2cccc(C)c2)c1 6.29%
Cc1cccc(NC(=O)CCC(=O)N/N=C/c2cc([N+](=O)[O-])ccc2O)c1 5.13%
COc1ccc(O)c(/C=N/NC(=O)CCC(=O)Nc2ccc(C)cc2)c1 5.47%
Cc1ccc(NC(=O)CCC(=O)N/N=C/c2ccccc2O)cc1 -6.53%
COc1ccc(N2CCN(C(=O)COC(=O)Cc3ccc(F)cc3)CC2)cc1 17.9%
C[C@@H]1CN([C@H](C)CO)C(=O)CCCn2nncc2CO[C@H]1CN(C)Cc1ccc(O)cc1 7.18%
O=C(c1cc(-c2ccco2)on1)N1CCOCC1 2.62%
Cn1c(SCC(=O)N2CCOCC2)nnc1-c1ccco1 -0.83%
Cc1cccc(N2C(=O)C(O)=C(C(=O)c3cccs3)C2c2ccc(F)cc2)n1 (stereo not drawn) 11.6%
O=C(CC(=O)c1ccccc1)Nc1cc(C(F)(F)F)ccc1Cl -0.8%
CC1CCN(CC(=O)Nc2cc(C(F)(F)F)ccc2Cl)CC1 6.71%
COc1ccc(OC)c(NC(=O)CC2(CC(=O)O)CCCC2)c1 5.41%
O=C(Nc1cccc(-n2cnnn2)c1)c1cc2ccccc2o1 0.98%
CC(=O)Nc1ccc(-c2csc(NCc3ccccc3)n2)cc1 8.92%
CC(=O)Nc1cccc(-c2csc(NCc3ccco3)n2)c1 15.4%
N/C(=N\OC(=O)c1ccco1)c1cccc([N+](=O)[O-])c1 6.07%
CCn1cc(Cl)c(C(=O)Nc2nccs2)n1 1.45%
C=C(C)CSc1nnc(-c2ccc(OC)cc2)n1N 5.76%
O=C(N/N=C/c1ccc(C(F)(F)F)cc1)c1ccc(O)cc1 8.28%
O=C(N/N=C/c1cccc(C(F)(F)F)c1)c1ccc(O)cc1 6.36%
CC(C)(C)c1cc(C(=O)N/N=C/c2ccc(F)cc2)n(-c2ccccc2)n1 6.73%
O=C(NN=Cc1ccc(F)cc1)c1ccccc1NS(=O)(=O)c1cccs1 5.29%
O=C(Nc1ccccc1C(=O)N/N=C/c1ccco1)c1ccccc1 7.26%
CC(C)(C)c1cc(C(=O)N/N=C/c2ccccc2O)n(-c2ccccc2)n1 2.15%
O=C(Nc1ccccc1C(=O)N/N=C/c1ccncc1)c1ccccc1 9.96%
O=C(O)c1ccc(C=NNC(=O)c2ccccc2NS(=O)(=O)c2cccs2)cc1 7.04%
O=C(CSc1nnc(C2CC2)n1-c1ccccc1)NC1CCS(=O)(=O)C1 (stereo not drawn) -2.5%
CCOC(=O)c1cc(C)nn1-c1nc(Cl)cc(OC)n1 5.27%
COC(=O)c1ccccc1NC(=O)Oc1ccc(C(C)C)cc1 8.33%
Cc1ccc(NS(=O)(=O)c2ccc(-n3cccn3)cc2)nc1 4.91%
COc1ccc(S(=O)(=O)N2CCCCC2)cc1NC(=O)C1CSC2(C)CCC(=O)N12 (stereo not drawn) 5.04%
